Data from the supplement of paper PMC10849652.
Targets with a hit are over-represented here; the source holds about 7,900 in all. About 0.6% of all pairs of compound and target were hits.

Key:
Experiment in all cases: log2 fold change, soluble protein after heating vs DMSO (PISA); higher = thermal stabilisation; K562 cells, 10 uM, 30 min; active = over 0.2 and 3.5 SD of the protein, either way, in both replicates (recomputed)
[1] = compound: CC1=C(C=C(C=C1)NC(=O)C2=CC(=CC=C2)C(C)(C)C#N)NC3=CC4=C(C=C3)N=CN(C4=O)C
How it was run: (§1)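 Soluble protein was defined as the supernatant after 21,000xg for 90 min. It came from K562 cells at 2×10^6 cells/mL given 10 μM compound for 30 min, heated in aliquots for 3 min across 48°C-58°C, pooled, and extracted in PBS with 0.5% NP-40 at 4°C, and was quantified by TMTpro 16plex LC-MS/MS with equalised channel sums. Thermal stability against control samples, from duplicates, is reported as log2 fold change.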

[2] = compound: CC1=C(C=C(C=C1)NC(=O)C2=CC(=CC=C2)N(C)C)NC(=O)C3=CC=C(C=C3)O
How it was run: as §1

[3] = compound: CC1=CC=C(C=C1)SC2=C3C=C(SC3=CN=C2)C(=O)N
How it was run: as §1

[4] = compound: CC1=NC(=CC=C1)C2=C(N=C(N2)C(C)(C)C)C3=CC4=NC=CN=C4C=C3
How it was run: as §1

Nexturastat A = compound: CCCCN(Cc1ccc(C(=O)NO)cc1)C(=O)Nc1ccccc1 [Nexturastat A]
How it was run: as §1

vemurafenib = compound: CCCS(=O)(=O)Nc1ccc(F)c(C(=O)c2c[nH]c3ncc(-c4ccc(Cl)cc4)cc23)c1F [vemurafenib]
How it was run: as §1

[5] = compound: CCCS(=O)(=O)Nc1ccc(F)c(C(=O)c2c[nH]c3ncc(Cl)cc23)c1F
How it was run: as §1

[6] = compound: CCCc1cc(C)[nH]c(=O)c1CNC(=O)c1cc(-c2ccnc(N3CCN(C)CC3)c2)cc2c1cnn2C(C)C
How it was run: as §1

givinostat = compound: CCN(CC)Cc1ccc2cc(COC(=O)Nc3ccc(C(=O)NO)cc3)ccc2c1 [givinostat]
How it was run: as §1

barasertib = compound: CCN(CCCOc1ccc2c(Nc3cc(CC(=O)Nc4cccc(F)c4)[nH]n3)ncnc2c1)CCOP(=O)(O)O [barasertib]
How it was run: as §1

Measured: log2 fold change

MSL1 (UniProt Q68DK7)
UniProt Q68DK7, sequence (Q68DK7 whole entry, looked up): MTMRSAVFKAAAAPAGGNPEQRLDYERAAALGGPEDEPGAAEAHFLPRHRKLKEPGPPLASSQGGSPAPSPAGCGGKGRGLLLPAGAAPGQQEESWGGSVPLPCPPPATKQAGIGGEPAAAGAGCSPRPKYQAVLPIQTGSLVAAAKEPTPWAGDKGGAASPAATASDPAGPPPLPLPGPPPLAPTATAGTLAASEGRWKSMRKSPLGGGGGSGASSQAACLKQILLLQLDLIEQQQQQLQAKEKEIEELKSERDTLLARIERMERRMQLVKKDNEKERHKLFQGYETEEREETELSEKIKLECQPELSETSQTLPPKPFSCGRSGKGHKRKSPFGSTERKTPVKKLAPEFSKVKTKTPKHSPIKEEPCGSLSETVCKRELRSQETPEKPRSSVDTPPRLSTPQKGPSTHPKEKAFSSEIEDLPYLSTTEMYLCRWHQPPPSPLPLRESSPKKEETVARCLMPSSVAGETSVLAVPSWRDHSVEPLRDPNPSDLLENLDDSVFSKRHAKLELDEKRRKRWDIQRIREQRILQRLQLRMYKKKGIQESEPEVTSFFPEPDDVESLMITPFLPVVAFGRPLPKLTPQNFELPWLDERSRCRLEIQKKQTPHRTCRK
inactive: [1] -0.014 | [2] 0.037 | [3] -0.026 | [4] 0.039 | Nexturastat A 0.185 | vemurafenib -0.02 | [5] -0.001 | [6] 0.05 | givinostat 0.197 | barasertib -0.002

NUMB (UniProt P49757)
inactive: [1] -0.006 | [2] 0.018 | [3] -0.067 | [4] -0.046 | Nexturastat A 0.09 | vemurafenib 0.026 | [5] -0.002 | [6] 0.004 | givinostat 0.02 | barasertib -0.01

NME1 isoform 2 (UniProt P15531)
inactive: [1] -0.054 | [2] 0.047 | [3] 0.029 | [4] -0.006 | Nexturastat A -0.067 | vemurafenib -0.003 | [5] -0.045 | [6] -0.092 | givinostat -0.07 | barasertib -0.108

NQO1 (UniProt P15559)
UniProt P15559, sequence (P15559 whole entry, looked up): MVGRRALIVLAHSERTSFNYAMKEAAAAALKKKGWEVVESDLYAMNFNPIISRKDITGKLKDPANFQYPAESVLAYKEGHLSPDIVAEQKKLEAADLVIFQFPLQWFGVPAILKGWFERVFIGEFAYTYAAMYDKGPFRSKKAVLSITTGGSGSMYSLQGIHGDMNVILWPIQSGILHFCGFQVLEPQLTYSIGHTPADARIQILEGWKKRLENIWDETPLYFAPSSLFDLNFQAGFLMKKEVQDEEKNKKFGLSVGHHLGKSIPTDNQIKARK
inactive: [1] 0.075 | [2] -0.023 | [3] 0.032 | [4] 0.025 | Nexturastat A -0.049 | vemurafenib 0.027 | [5] -0.007 | [6] 0.039 | givinostat -0.01 | barasertib 0.036

NEMP1 (UniProt O14524)
inactive: [1] -0.051 | [2] 0.037 | [3] 0.031 | [4] -0.022 | Nexturastat A -0.057 | vemurafenib -0.084 | [5] -0.041 | [6] -0.001 | givinostat -0.061 | barasertib -0.034

NIPSNAP2 (UniProt O75323)
UniProt O75323, sequence (O75323 whole entry, looked up): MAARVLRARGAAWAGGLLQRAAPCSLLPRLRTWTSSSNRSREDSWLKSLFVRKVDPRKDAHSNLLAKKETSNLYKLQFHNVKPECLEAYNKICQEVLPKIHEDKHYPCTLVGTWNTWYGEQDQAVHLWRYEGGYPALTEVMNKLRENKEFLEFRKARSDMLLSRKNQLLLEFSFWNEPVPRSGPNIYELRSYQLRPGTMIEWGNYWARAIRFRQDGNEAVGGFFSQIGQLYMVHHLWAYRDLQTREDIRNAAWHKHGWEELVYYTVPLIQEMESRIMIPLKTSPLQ
inactive: [1] 0.06 | [2] -0.044 | [3] 0.055 | [4] 0 | Nexturastat A -0.072 | vemurafenib 0.06 | [5] 0.029 | [6] 0.007 | givinostat -0.081 | barasertib 0.019

NDUFA4 (UniProt O00483)
UniProt O00483, sequence (O00483 whole entry, looked up): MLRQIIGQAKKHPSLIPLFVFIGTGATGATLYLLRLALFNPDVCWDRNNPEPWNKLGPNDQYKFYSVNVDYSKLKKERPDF
inactive: [1] 0.046 | [2] -0.069 | [3] -0.003 | [4] 0.049 | Nexturastat A -0.033 | vemurafenib 0.002 | [5] 0.018 | [6] -0.023 | givinostat -0.099 | barasertib 0.044

MNAT1 (UniProt P51948)
inactive: [1] 0.004 | [2] -0.006 | [3] 0.001 | [4] 0.001 | Nexturastat A 0.043 | vemurafenib -0.006 | [5] 0.039 | [6] -0.037 | givinostat 0.069 | barasertib -0.003

NCAPG (UniProt Q9BPX3)
inactive: [1] 0.086 | [2] -0.074 | [3] 0.027 | [4] 0.038 | Nexturastat A 0.011 | vemurafenib 0.056 | [5] 0.091 | [6] 0.064 | givinostat 0.081 | barasertib 0.064

MKRN2 (UniProt Q9H000)
inactive: [1] 0.147 | [2] 0.059 | [3] -0.002 | [4] 0.086 | Nexturastat A 0.091 | vemurafenib 0.095 | [5] 0.035 | [6] -0.045 | givinostat 0.083 | barasertib -0.098

NME2P1 (UniProt O60361)
UniProt O60361, sequence (O60361 whole entry, looked up): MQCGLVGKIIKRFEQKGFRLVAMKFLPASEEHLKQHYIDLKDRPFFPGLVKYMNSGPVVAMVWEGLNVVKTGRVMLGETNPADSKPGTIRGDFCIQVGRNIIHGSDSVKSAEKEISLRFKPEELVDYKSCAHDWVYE
inactive: [1] 0.06 | [2] 0.017 | [3] 0.065 | [4] 0.004 | Nexturastat A -0.164 | vemurafenib 0.038 | [5] -0.043 | [6] -0.102 | givinostat 0.09 | barasertib 0.12

MRPS27 isoform 2 (UniProt Q92552)
inactive: [1] 0.037 | [2] -0.022 | [3] 0.006 | [4] 0.039 | Nexturastat A 0.151 | vemurafenib 0.064 | [5] 0.035 | [6] 0.051 | givinostat 0.055 | barasertib -0.016

MRPL47 (UniProt Q9HD33)
inactive: [1] 0.035 | [2] -0.045 | [3] -0.03 | [4] -0.078 | Nexturastat A 0.139 | vemurafenib -0.117 | [5] -0.097 | [6] 0.073 | givinostat 0.052 | barasertib -0.047

NHLRC2 (UniProt Q8NBF2)
inactive: [1] -0.06 | [2] 0.225 | [3] -0.014 | [4] -0.014 | Nexturastat A -0.055 | vemurafenib -0.053 | [5] -0.048 | [6] -0.076 | givinostat -0.006 | barasertib -0.004

NUP160 (UniProt Q12769)
inactive: [1] 0.006 | [2] 0.037 | [3] 0.023 | [4] 0.017 | Nexturastat A -0.037 | vemurafenib -0.01 | [5] 0.083 | [6] 0.002 | givinostat 0.018 | barasertib 0.062

NOB1 (UniProt Q9ULX3)
inactive: [1] 0.039 | [2] 0.047 | [3] 0.012 | [4] 0.027 | Nexturastat A 0.034 | vemurafenib 0.055 | [5] 0.031 | [6] 0.182 | givinostat 0.055 | barasertib 0.041

ORC3 isoform 2 (UniProt Q9UBD5)
inactive: [1] -0.027 | [2] -0.056 | [3] 0.146 | [4] 0.075 | Nexturastat A -0.124 | vemurafenib 0.012 | [5] 0.143 | [6] 0.044 | givinostat 0.145 | barasertib 0.178

NCL (UniProt P19338)
inactive: [1] -0.017 | [2] -0.056 | [3] -0.077 | [4] -0.126 | Nexturastat A 0.275 | vemurafenib -0.139 | [5] -0.036 | [6] 0.145 | givinostat 0.085 | barasertib -0.101

NAT14 (UniProt Q8WUY8)
inactive: [1] 0.012 | [2] -0.054 | [3] 0.011 | [4] 0.031 | Nexturastat A 0.227 | vemurafenib 0.054 | [5] -0.051 | [6] -0.103 | givinostat -0.043 | barasertib 0.027

NUDT16 (UniProt Q96DE0)
inactive: [1] -0.031 | [2] -0.005 | [3] -0.008 | [4] -0.03 | Nexturastat A -0.003 | vemurafenib 0.163 | [5] 0.019 | [6] -0.041 | givinostat -0.006 | barasertib 0.028

NMRAL1 (UniProt Q9HBL8)
UniProt Q9HBL8, sequence (Q9HBL8 whole entry, looked up): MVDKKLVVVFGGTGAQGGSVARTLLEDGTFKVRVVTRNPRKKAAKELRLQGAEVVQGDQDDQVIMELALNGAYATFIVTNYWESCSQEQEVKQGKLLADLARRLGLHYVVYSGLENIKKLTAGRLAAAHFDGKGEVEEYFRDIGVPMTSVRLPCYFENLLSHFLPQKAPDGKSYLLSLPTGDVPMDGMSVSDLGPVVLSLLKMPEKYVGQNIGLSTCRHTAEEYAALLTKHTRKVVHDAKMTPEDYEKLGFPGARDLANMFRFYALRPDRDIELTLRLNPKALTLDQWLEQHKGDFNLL
inactive: [2] 0.029 | [3] 0.025 | [4] -0.151 | Nexturastat A -0.138 | vemurafenib 0.003 | [5] -0.074 | [6] 0.234 | givinostat 0.027 | barasertib -0.021
active: [1] 1.01

NAA11 (UniProt Q9BSU3)
inactive: [1] -0.375 | [2] 0.006 | [3] 0.06 | [4] 0.021 | Nexturastat A -0.016 | vemurafenib 0.145 | [5] -0.067 | [6] 0.047 | givinostat 0 | barasertib -0.027

OAT (UniProt P04181)
UniProt P04181, sequence (P04181 whole entry, looked up): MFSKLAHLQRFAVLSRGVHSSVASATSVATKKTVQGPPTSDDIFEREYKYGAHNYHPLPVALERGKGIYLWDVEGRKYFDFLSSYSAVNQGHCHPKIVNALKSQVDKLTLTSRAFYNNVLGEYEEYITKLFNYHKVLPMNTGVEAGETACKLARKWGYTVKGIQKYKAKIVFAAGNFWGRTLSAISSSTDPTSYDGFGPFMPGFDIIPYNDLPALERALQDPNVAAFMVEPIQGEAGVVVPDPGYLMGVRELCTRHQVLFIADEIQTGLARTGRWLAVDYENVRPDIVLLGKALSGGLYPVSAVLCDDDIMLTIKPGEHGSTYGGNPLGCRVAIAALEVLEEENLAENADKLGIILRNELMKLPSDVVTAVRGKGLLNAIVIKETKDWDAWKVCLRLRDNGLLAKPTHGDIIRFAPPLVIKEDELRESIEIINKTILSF
inactive: [1] 0.087 | [2] 0.014 | [3] 0.02 | [4] 0.042 | Nexturastat A -0.01 | vemurafenib 0.011 | [5] -0.023 | [6] -0.011 | givinostat 0.045 | barasertib 0.061

NFATC2 (UniProt Q13469)
UniProt Q13469, sequence (Q13469 whole entry, looked up): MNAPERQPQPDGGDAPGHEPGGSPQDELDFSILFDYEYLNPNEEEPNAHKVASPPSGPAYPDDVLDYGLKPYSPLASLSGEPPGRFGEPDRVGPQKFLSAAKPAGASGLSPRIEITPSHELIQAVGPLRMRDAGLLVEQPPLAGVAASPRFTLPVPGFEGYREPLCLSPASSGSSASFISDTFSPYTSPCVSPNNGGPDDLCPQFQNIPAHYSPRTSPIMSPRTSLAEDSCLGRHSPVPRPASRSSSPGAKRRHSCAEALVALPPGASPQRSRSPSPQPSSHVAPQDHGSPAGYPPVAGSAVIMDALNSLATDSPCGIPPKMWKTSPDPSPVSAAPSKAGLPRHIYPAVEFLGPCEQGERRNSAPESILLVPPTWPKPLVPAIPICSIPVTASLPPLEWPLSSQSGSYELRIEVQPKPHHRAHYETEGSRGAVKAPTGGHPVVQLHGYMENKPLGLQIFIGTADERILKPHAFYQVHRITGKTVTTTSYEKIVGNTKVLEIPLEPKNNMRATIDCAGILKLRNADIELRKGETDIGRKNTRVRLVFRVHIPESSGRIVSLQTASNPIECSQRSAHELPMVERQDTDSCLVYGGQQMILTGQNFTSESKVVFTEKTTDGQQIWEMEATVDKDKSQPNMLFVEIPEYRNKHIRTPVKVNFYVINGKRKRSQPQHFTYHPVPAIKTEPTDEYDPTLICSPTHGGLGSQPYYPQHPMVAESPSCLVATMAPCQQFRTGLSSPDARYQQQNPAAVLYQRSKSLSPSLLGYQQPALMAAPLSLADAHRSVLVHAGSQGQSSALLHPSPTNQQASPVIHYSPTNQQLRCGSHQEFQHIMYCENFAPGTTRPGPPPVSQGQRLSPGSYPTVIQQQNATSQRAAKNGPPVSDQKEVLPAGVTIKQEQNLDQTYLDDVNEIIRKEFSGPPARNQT
inactive: [1] -0.046 | [2] -0.079 | [3] -0.031 | [4] 0.018 | Nexturastat A 0.12 | vemurafenib 0.038 | [5] 0.041 | [6] 0.086 | givinostat 0.192 | barasertib 0.107

NFYC (UniProt Q13952)
inactive: [1] 0.005 | [2] 0.011 | [3] -0.061 | [4] 0.019 | Nexturastat A -0.087 | vemurafenib -0.006 | [5] -0.001 | [6] -0.031 | givinostat 0.001 | barasertib 0.028

NNT (UniProt Q13423)
inactive: [1] 0.02 | [2] -0.004 | [3] 0.004 | [4] 0.058 | Nexturastat A -0.091 | vemurafenib 0.025 | [5] 0.016 | [6] -0.023 | givinostat 0.001 | barasertib 0.01

NUP210 (UniProt Q8TEM1)
UniProt Q8TEM1, sequence (Q8TEM1 whole entry, looked up): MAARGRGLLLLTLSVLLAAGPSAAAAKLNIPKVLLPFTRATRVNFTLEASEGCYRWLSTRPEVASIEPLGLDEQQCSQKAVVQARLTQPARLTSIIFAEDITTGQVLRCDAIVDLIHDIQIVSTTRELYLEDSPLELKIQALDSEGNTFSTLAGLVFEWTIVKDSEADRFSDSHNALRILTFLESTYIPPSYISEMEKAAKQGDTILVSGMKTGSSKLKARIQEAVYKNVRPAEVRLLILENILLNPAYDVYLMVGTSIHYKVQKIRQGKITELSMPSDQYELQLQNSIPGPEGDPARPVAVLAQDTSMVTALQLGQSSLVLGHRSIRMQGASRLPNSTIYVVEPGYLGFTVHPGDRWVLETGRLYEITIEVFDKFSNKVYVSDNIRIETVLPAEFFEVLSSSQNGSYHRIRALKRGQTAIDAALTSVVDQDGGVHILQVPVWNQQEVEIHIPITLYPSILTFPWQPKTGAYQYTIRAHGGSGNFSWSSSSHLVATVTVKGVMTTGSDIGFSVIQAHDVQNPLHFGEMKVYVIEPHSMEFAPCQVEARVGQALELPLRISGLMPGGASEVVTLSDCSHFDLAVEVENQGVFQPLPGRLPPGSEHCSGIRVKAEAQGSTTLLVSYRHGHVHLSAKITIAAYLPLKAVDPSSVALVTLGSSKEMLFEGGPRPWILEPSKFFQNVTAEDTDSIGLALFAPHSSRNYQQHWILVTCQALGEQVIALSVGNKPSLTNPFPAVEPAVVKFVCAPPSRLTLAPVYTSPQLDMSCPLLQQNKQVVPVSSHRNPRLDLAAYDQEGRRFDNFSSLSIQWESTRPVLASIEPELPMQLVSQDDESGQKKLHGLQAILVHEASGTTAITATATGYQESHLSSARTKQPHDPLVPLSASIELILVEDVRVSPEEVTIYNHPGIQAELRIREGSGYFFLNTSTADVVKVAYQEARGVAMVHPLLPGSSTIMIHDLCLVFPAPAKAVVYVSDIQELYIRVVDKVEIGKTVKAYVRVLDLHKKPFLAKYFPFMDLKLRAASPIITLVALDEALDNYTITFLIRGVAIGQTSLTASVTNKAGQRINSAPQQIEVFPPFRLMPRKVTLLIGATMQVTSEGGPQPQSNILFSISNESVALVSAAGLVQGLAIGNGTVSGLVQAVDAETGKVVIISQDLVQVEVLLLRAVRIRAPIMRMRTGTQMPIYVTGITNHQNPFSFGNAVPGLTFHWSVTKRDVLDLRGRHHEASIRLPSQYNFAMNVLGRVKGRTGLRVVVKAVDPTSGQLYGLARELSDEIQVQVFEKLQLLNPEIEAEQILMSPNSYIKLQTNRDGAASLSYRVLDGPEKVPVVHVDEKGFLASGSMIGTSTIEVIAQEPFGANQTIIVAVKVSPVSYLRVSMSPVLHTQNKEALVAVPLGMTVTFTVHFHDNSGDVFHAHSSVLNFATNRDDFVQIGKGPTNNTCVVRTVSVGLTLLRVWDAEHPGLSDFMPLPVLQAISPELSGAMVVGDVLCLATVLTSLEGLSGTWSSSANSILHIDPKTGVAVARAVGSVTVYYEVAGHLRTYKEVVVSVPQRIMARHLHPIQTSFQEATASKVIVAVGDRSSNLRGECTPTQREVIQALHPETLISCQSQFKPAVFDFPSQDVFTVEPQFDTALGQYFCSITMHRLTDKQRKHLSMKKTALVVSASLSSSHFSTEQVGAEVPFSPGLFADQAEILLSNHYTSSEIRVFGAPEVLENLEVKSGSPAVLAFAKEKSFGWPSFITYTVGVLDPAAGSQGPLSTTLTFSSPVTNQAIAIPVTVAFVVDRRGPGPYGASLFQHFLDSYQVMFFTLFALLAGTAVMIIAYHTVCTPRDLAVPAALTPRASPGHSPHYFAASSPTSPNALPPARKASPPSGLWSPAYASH
inactive: [1] -0.029 | [2] 0.052 | [3] 0.084 | [4] 0.035 | Nexturastat A -0.08 | vemurafenib -0.002 | [5] 0.058 | [6] -0.05 | givinostat -0.017 | barasertib 0.029

MYL12B (UniProt O14950)
inactive: [1] 0.005 | [2] -0.015 | [3] 0.014 | [4] 0.007 | Nexturastat A -0.005 | vemurafenib 0.039 | [5] 0.054 | [6] 0.136 | givinostat -0.023 | barasertib 0.014

NOL11 (UniProt Q9H8H0)
inactive: [1] -0.023 | [2] 0.029 | [3] 0.004 | [4] 0.013 | Nexturastat A -0.024 | vemurafenib -0.026 | [5] 0.003 | [6] -0.016 | givinostat 0.015 | barasertib -0.021

NEDD4L (UniProt Q96PU5)
inactive: [1] 0.015 | [2] -0.138 | [3] -0.046 | [4] 0.01 | Nexturastat A -0.059 | vemurafenib 0.049 | [5] 0.019 | [6] 0.013 | givinostat 0.056 | barasertib -0.021
